Results: PubChem BioAssay AID2551 (National Center for Advancing Translational Sciences (NCATS), 2010)
Screen size: about 310,000 compounds; about 17,000 (5.5%) were called active. Roughly 11% stayed inconclusive and do not appear here. Calls come from the whole dose curve; as a rule, active = well fitted inhibition curve with a large enough effect; inconclusive = small, poorly fitted or top-dose-only effect, or effect the other way; inactive = no such curve, though single readings can be large or run the other way. Many of the other results were omitted from the sample, so actives are more common in it than they were.

target: Nuclear receptor ROR-gamma (Mus musculus) (UniProt P51450); assay: qHTS for inhibitors of ROR gamma transcriptional activity; conditions: Drosophila S2 Gal4-RORgamma UAS-luciferase reporter, 20 h; series mostly up to 53.6 µM; activity change, negative = inhibition: at the top concentration; note: nearly all actives have a fitted effect of over 60% in size
Sequence (P51450 whole entry, looked up, the tested form may be a part): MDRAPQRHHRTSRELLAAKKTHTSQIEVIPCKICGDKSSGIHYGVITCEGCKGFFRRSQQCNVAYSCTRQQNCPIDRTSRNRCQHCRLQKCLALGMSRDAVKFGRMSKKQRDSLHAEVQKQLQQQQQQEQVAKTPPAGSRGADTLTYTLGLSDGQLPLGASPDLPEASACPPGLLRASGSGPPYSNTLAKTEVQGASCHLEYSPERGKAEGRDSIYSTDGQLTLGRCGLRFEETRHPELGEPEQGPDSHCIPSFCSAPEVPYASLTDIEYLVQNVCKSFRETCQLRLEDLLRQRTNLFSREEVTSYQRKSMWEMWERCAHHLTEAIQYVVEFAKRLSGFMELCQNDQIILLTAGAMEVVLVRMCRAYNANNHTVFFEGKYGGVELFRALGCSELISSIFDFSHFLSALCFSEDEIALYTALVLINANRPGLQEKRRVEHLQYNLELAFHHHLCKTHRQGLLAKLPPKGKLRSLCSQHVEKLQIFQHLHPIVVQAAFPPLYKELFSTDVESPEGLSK
Source text: NIH Molecular Libraries Probe Production Network [MLPCN] NIH Chemical Genomics Center [NCGC] MLPCN Grant: R03 DA026211-01 Assay Provider: Dan Littman, New York University Assay Overview: The retinoic acid-related orphan receptor (ROR) gamma is a transcription factor that has a central role in the differentiation of Th17 cells, a subset of T helper cells that secrete the inflammatory cytokines IL-17, IL-17F, and IL-22. Th17 cells have been implicated in graft versus host disease, autoimmune disease and asthma. ROR gamma is induced in naive T helper cells in the presence of TGF-beta combined with IL-6, IL-21, or IL-23, and thereafter directs the expression of the Th17 lineage cytokines. To study the mechanism of action of ROR gamma, an insect cell-based assay was screened. This Drosophila Schneider cell line was stably transfected with two vectors: a gene expressing a fusion of the Gal4 DNA binding domain and ROR gamma transactivation domain under the control of the metallothionine promoter and a Photinus luciferase reporter regulated by the Gal4 binding site enhancer, UAS. […] Small molecule inhibitors of ROR gamma activity are detected by a decrease in luciferase reporter activity.
Assay Protocol Summary: For screening, 600 cells in 4 uL/well were dispensed into white solid 1536-well plates (Grenier) using a solenoid-based dispenser. Following transfer of 23 nL compound or DMSO vehicle by a pin tool, the plates were incubated 1 hr at ambient temperature, and 1 uL/well copper sulfate (700 uM final concentration) was added. The plates were centrifuged 15 s at 1000 RPM and incubated 20 hr at ambient temperature. After addition of 1.5 uL Photinus luciferase detection reagent, the plates were incubated 10 min at ambient temperature and then read by an ViewLux (Perkin Elmer) to detect luminescence. Keywords: NIH Roadmap, MLPCN, MLI, MLSMR, qHTS, NCGC, qHTS, nuclear hormone receptor, retinoic acid-related orphan receptor, ROR gamma
% is set by controls: 0 for no effect and ±100 for the full control effect; potency is the fitted concentration of half-maximal effect.

Potency, active:
C=CCNC(=S)NNC(=O)COc1c(Cl)cc(Cl)cc1Cl 1.26 µM, COc1cccc(/C=C/c2ccc3ccccc3n2)c1OC(C)=O 2 µM, CSc1c(SCc2ccccc2)cnn(Cc2ccccc2)c1=O 5.62 µM, Cc1ccc(-c2nnc(SCC(=O)N/N=C/c3cccs3)n2-c2ccc(C)cc2)cc1 17.8 µM, c1ccc(-c2cn3c(n2)CCc2ccc4cccnc4c2-3)cc1 3.55 µM, S=c1[nH]nc(/C=C/c2ccccc2)o1 12.6 µM, CCCNC(=O)c1c(N)n(-c2ccc(S(N)(=O)=O)cc2)c2nc3ccccc3nc12 12.6 µM, CN(NS(=O)(=O)c1cccs1)c1ncc(C(F)(F)F)cc1Cl 5.62 µM, CCOc1ccc(NC(=S)N2CCCCCC2)cc1 7.08 µM, O=C(Cc1ccccc1)N1N=C(c2ccncc2)CC1(O)C(F)(F)F (stereo not drawn) 7.08 µM, Cc1cccc(C)c1NC1=NC(=S)N(c2ccc(N(C)C)cc2)C1(C)C 14.1 µM, COC(=O)Cn1cc(/C=C/[N+](=O)[O-])c2ccccc21 10 µM, COc1ccc(CC(=O)N2N=C(C)CC2(O)C(F)(F)F)cc1 (stereo not drawn) 7.94 µM, COc1ccc(-c2cn3ccc(C)cc3n2)cc1 3.16 µM, Cc1ccc(Oc2nc(-c3ccccn3)nc3ccccc23)cc1 0.251 µM, COc1ccc(C(=O)Nc2ccccc2C(=O)N/N=C/c2ccccc2OC)cc1 15.8 µM, S=c1nc2ccccc2c2nc(-c3cccnc3)[nH]n12 0.447 µM, N#Cc1ccccc1NC(=O)COc1c(Br)cc(Br)c2cccnc12 12.6 µM, CC1=NN(C(N)=S)C(=O)C1N=Nc1cc(Cl)ccc1Cl (stereo not drawn) 1.41 µM, CCC(O)CNc1nc(-n2nc(C)cc2C)nc2sc3c(c12)CC(C)(C)OC3 (stereo not drawn) 1.58 µM

Activity change, negative = inhibition, inactive:
CC(C)(C)n1nnnc1C(c1ccc(Cl)cc1)N1CCSCC1 (stereo not drawn) -6.3%, CCNC(=O)c1cnn(-c2ccccc2)c1-c1ccccc1 15.5%, CCC(NC(=O)c1cc(COc2ccc(F)c(F)c2)on1)c1ccncc1 (stereo not drawn) 24.8%, CC(=O)Nc1ccc(S(=O)(=O)N2CCC(C(=O)NC3CC3)CC2)cc1 -24.5%, COc1ccc(/C=N/NC(=O)c2ccccc2)cc1OS(=O)(=O)c1ccccc1 -28.3%, O=C(Nc1cccc([N+](=O)[O-])c1)N1CCc2ccccc2C1 42.6%, CCn1c(SCC(=O)Nc2ccc(Br)cc2)nc2sc3c(c2c1=O)CCN(C)C3 39%, Nc1ccccc1N -35.5%, Cc1csc(NC(=O)Nc2ccccc2[N+](=O)[O-])n1 -4.77%, CC(=O)NCCC(=O)Nc1cc(S(=O)(=O)N2CCOCC2)ccc1N1CCOCC1 32.6%, COC(=O)c1ccc(CNC(=O)C2CCC(=O)N(Cc3cccc(F)c3)C2)cc1 (stereo not drawn) 8.55%, COc1ccccc1N1CCN(S(=O)(=O)c2ccc(Cl)cc2)CC1 38.5%, CCN(CC)S(=O)(=O)c1ccc(C(=O)N2CCN(C3=NS(=O)(=O)c4ccccc43)CC2)cc1 21.5%, Fc1ccc(COc2ccc(-c3nnco3)cc2)cc1 -8.22%, Cc1csc(=Nc2ccccc2)n1CCO -7.52%, COc1ccccc1CNS(=O)(=O)c1ccc2c(c1)NC(=O)CS2 14%, c1cnc(N2CCN(c3ccc4ccccc4n3)CC2)nc1 -20.4%, O=C1Nc2ccccc2/C1=C/c1ccnc2ccccc12 -13.4%, CCNC(=S)N1CCN(C(=O)c2ccco2)CC1 0.972%, CCCCSCCCNC(=O)C1CCC(CNS(=O)(=O)c2ccc(NC(C)=O)cc2)CC1 (stereo not drawn) 36.7%, COc1ccccc1CNC(=O)c1ccc(SC)cc1OC 42%, O=C1c2ccccc2S(=O)(=O)N1Cc1c(F)cccc1Cl 14.6%, COc1ccc(-n2c(=O)[nH]c3cc(C(=O)NCCc4ccc(OC)c(OC)c4)ccc3c2=O)c(OC)c1 27.9%, COc1cc(NC(=O)c2ccccc2)c(OC)cc1NC(=O)Cc1ccccc1 12.2%, CC(NC(=O)CNC(=O)Cc1cccc2ccccc12)c1ccc(S(N)(=O)=O)cc1 (stereo not drawn) 31%, C/C(=N\NC(=O)c1ccccc1C)c1ccc(N2CCOCC2)cc1 8.86%, COc1ccc(CC(=O)Nc2nc3n(n2)C(c2ccccc2)CC(=O)N3)cc1OC (stereo not drawn) -4.03%, CCN1C(=O)c2cccc3c(S(=O)(=O)Nc4ccccc4O)ccc1c23 -39.5%, CC(NC(=O)C(=O)N/N=C/c1ccc(Cl)cc1)c1ccccc1 (stereo not drawn) 19.8%, CC1(C)Cc2c(sc(NC(=O)C(=O)N3CCOCC3)c2C#N)CO1 11.5%, CC(=O)Nc1ccc(-c2csc(NC(=O)Nc3ccccc3)n2)cc1 30.4%, Cc1ccc(C(=O)N/C(=C\c2cn(S(=O)(=O)N(C)C)c3ccccc23)C(=O)N2CCCC2)cc1 12.2%, O=C(Nc1ccccc1)c1ccco1 -3.1%, Cc1nnc(NC(=O)/C=C/c2ccco2)s1 -0.0186%, O=C(NCc1ccncc1)NC12CC3CC(CC(C3)C1)C2 -4.04%, CC(C)(C)c1ccc(CN2C(=O)c3ccccc3S2(=O)=O)cc1 22.5%, COc1ccc(-n2cnc3cc(C(=O)NC4CCCC4)ccc32)cc1 22.4%, Cc1cc(SCc2c(F)cccc2Cl)nc(=O)[nH]1 2.04%, CC1(C)Cc2c(sc3nc4n(c(=N)c23)CCCCC4)CO1 25.8%, CC(=O)N1c2ccc(S(=O)(=O)N3CCC(C(=O)N4CCN(c5ccccc5)CC4)CC3)cc2CC1C (stereo not drawn) 17.1%, COc1ccc(Cc2nnc(NC(=O)c3ccc(OC)cc3OC)s2)cc1 19.7%, CCCCn1c(CCCNC(=O)CC)nc2ccccc21 -14.6%, Cc1noc(NS(=O)(=O)c2ccc(N/C=C/C(=O)c3ccccc3)cc2)c1C 0%, Cc1cccc(NC(=O)NC2(C)CCS(=O)(=O)C2)c1 (stereo not drawn) -32.9%, O=C(CC1CCCCC1)NCc1ccccc1 -26.9%, CC(=O)c1cc(CN2CCC(n3nccc3NC(=O)c3ccccc3Cl)CC2)cs1 -1.16%, O=c1c(-c2ccc(F)cc2)nc2cnc(N3CCNCC3)nc2n1Cc1cccs1 -5.47%, CC(NCc1cccs1)C(=O)Nc1cc(Cl)cc(Cl)c1 (stereo not drawn) 14.4%, O=C(COC(=O)c1ccc(F)cc1)Nc1nc2ccc([N+](=O)[O-])cc2s1 -1.04%, Cc1cc(C(=O)N/N=C/c2ccc(O)c([N+](=O)[O-])c2)c(C)n1-c1ccc(F)cc1 -12.8%, CN(C)C(=O)Cn1c(=O)n(S(=O)(=O)c2ccccc2)c2ccccc21 10.5%, COc1ccc(-c2cn[nH]c2-c2ccc(OC)cc2)cc1 -17.9%, COc1ccccc1CNC(=O)C1CCN(S(=O)(=O)c2ccc3c(c2)CC(C)N3C(=O)C2CC2)CC1 (stereo not drawn) 14.5%, Cc1ccccc1OCC(=O)N(Cc1cccc(F)c1)C1CCS(=O)(=O)C1 (stereo not drawn) 16.9%, CCOc1cc(C)ccc1OCc1nnc(SCC(=O)Nc2cccc(C(=O)O)c2)n1-c1ccccc1 -3.43%, Cc1ccc(S(=O)(=O)c2nnn3c2nc(N2CCN(c4ccccn4)CC2)c2ccccc23)cc1 -12.8%, CCOC(=O)C1(Cc2ccccc2C)CCCN(S(C)(=O)=O)C1 (stereo not drawn) -2.12%, COc1ccc(CCNC(=O)CCc2cn(C)c3ccccc23)c(OC)c1 -12.4%, CC(C)OC(=O)c1ccc(COc2ccc3ccc(=O)oc3c2)o1 3.55%, COc1ccccc1N(CC(=O)NC1CCCC1)C(=O)C1(C)CC(=O)N=C2C=CC(C)=CN21 (stereo not drawn) -3.48%, O=C(Nc1ccc(S(=O)(=O)N2CCOCC2)cc1)c1ccc2ncsc2c1 -12.2%, CCCC(=O)NC(C)C(c1cccs1)N1CCN(c2ccccc2)CC1 (stereo not drawn) -2.37%, CCOC(=O)N1CCN(C(=O)C2CCN(c3ncnc4c3sc3cccc(F)c34)CC2)CC1 20.4%, Cc1ccc(-c2c3c(=O)n(C)c(=O)n(C)c3cn2-c2ccccc2O)cc1 -11.2%, COc1cc(NC(=O)C2=C(C)OCCS2)c(Cl)cc1C(=O)NCCN1CCN(C)CC1 -16.1%, COc1ccccc1NC(=O)CSc1nnc(CNC(=O)c2ccccc2F)o1 -11.2%, COc1ccccc1NC(=O)c1ccc2nc(N3C(=O)CCC3=O)sc2c1 -0.921%, COc1ccc2c(c1)SC(C)CC2=O (stereo not drawn) -11.9%, CCOC(=O)c1sc(NC(=O)c2sc(C)nc2C)nc1C -27%, O=C(Nc1nncs1)c1ccccc1NS(=O)(=O)c1cccs1 24.2%, CN(Cc1ccccc1)S(=O)(=O)c1nnc(NC(=O)c2ccccc2F)s1 14.3%, CC(=O)c1ccc(NC(=O)c2sc3nc4n(c(=O)c3c2C)CCCCC4)cc1 34.7%, Cc1cc(C)cc(N(CCC#N)C(=O)CN2C(=O)NC3(CCCC3)C2=O)c1 -9.67%, CC(=O)NCCC(=O)Nc1cc(S(=O)(=O)N2CCCCC2)ccc1Oc1cccc(C)c1 11%, O=C(CCn1ccc([N+](=O)[O-])n1)Nc1nccs1 12.8%, CC(=O)NC(Cc1c[nH]c2ccccc12)C(=O)NCCc1ccccc1 (stereo not drawn) 6.43% [at 1.91 µM], Cc1ccc(CNCc2ccc3c(c2)OCO3)c(C)c1 -34.2%, O=C(NCc1ccccn1)Nc1ccc(F)cc1 9%, Cc1cccc[n+]1CC(=O)c1ccccc1 -7.06%, Cc1nn(C)cc1C(=O)Nc1ccccc1Br 23.8%, COc1ccc(-n2nc3c(N4CCC(C(=O)NCc5ccccc5)CC4)nnc(C)c3c2C)cc1 -18.6%, CCCCOC(=O)c1[nH]c(C)c(C(=O)OC)c1C 7.72%, Cc1ccc2cc(C#N)c(NCCNC(=S)NCCCN3CCOCC3)nc2c1 -78.1%, CCC(C)NC(=O)CCCc1ccccc1 (stereo not drawn) 16.6%, CCOCc1nnc(NC(=O)CSc2ccc(C)cc2)s1 -40.7%, Cc1cc(-c2ccc(S(=O)(=O)N3CCN(c4cccc(C(F)(F)F)c4)CC3)s2)on1 -0.982%, Cc1c(CC(=O)N2CCN(C(=O)C3COc4ccccc4O3)CC2)c(=O)oc2c(O)c(O)ccc12 (stereo not drawn) -17.5%, CC(C)(C)c1ccc(C(=O)N2CCN(CCNC(=O)C(=O)Nc3ccc(F)cc3)CC2)cc1 42.6%
